Assay results reported in PMC7862700, “An all-to-all approach to the identification of sequence-specific readers for epigenetic DNA modifications on cytosine”.

Key:
Assay in all cases: DAPPL (digital affinity profiling via proximity ligation, sequencing); 10 mM Tris-HCl pH 7.5, 50 mM NaCl, 1 mM DTT, 4% glycerol, room temperature, 30 min; GST-TFs on glutathione beads, 16-mer random dsDNA library, 0.1% formaldehyde crosslink after washing; high values mean tight binding
Details in all cases: protein: recombinant; tags: N-terminal GST; dsDNA, one strand shown
[1] = biological target: T1, FLI1 (Homo sapiens, UniProt Q01543 1-452)
T1 sequence: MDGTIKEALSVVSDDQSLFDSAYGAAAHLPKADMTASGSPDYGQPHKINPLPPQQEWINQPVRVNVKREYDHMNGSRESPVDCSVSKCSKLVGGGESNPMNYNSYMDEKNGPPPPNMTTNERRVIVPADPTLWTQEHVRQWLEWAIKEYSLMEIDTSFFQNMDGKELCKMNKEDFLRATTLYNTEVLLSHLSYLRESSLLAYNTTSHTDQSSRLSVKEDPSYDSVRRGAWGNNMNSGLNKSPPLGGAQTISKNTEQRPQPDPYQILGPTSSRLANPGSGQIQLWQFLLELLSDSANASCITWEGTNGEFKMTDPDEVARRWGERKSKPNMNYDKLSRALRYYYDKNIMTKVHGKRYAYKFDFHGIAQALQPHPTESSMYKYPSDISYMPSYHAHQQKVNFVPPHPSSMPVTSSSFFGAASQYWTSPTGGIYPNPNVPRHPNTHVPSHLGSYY
How it was run: (§1)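 Pools were built from human transcription factors expressed in yeast as GST fusions, captured on glutathione beads and DNA-barcoded, along with a tag-only sample. Incubation with 200 nmole of a 16-mer random double-stranded DNA library lasted 30 min at room temperature in Tris/NaCl/DTT/glycerol buffer, and was followed by washing, 0.1% formaldehyde crosslinking, proximity ligation, PCR amplification and Illumina NextSeq500 sequencing. Binding signal is the quotient of each hexamer's read frequency for a factor and its frequency for the tag-only sample.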

[2] = biological target: T2, ELK1 (Homo sapiens, UniProt P19419 1-428)
T2 sequence: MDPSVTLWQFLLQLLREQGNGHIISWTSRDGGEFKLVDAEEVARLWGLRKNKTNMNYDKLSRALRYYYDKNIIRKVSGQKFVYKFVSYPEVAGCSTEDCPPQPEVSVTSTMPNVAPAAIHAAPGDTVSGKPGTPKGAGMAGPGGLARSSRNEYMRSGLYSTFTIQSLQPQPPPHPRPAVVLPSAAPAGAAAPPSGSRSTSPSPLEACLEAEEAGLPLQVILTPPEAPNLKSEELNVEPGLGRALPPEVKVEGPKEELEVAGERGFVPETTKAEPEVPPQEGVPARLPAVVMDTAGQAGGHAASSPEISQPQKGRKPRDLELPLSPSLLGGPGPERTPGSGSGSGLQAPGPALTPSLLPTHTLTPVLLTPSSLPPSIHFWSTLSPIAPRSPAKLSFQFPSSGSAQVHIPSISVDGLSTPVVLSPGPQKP
How it was run: as §1

[3] = biological target: T3, GABPA (Homo sapiens, UniProt Q06546 1-454)
T3 sequence: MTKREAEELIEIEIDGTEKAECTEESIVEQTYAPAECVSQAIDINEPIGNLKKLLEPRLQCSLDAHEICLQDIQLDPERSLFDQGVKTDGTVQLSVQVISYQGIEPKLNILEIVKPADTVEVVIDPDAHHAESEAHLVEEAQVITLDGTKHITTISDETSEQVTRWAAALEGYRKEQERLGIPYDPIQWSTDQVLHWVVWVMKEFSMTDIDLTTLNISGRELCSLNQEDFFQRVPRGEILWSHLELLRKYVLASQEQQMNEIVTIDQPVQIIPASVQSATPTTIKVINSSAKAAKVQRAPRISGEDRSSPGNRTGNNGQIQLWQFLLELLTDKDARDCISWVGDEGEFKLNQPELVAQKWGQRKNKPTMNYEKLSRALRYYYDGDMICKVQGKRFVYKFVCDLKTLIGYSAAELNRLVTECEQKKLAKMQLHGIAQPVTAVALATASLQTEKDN
How it was run: as §1

[4] = biological target: T4, ERG (Homo sapiens, UniProt P11308 1-479)
T4 sequence: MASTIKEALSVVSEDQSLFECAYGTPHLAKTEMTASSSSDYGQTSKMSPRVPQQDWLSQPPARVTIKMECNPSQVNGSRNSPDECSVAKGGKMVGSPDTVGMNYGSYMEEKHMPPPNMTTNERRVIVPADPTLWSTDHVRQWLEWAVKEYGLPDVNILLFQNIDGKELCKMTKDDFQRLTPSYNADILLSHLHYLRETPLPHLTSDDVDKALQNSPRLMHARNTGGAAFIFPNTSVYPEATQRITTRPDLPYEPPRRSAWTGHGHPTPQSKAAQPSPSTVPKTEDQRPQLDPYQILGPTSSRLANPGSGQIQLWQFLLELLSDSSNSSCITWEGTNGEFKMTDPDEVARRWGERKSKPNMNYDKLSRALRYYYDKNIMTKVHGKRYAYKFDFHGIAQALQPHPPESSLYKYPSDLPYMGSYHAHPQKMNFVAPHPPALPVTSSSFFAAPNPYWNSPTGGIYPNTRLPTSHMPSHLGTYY
How it was run: as §1

[5] = biological target: ELF1 (Homo sapiens, UniProt P32519 1-619)
How it was run: as §1

[6] = biological target: T5, EHF (Homo sapiens, UniProt Q9NZC4 1-300)
T5 sequence: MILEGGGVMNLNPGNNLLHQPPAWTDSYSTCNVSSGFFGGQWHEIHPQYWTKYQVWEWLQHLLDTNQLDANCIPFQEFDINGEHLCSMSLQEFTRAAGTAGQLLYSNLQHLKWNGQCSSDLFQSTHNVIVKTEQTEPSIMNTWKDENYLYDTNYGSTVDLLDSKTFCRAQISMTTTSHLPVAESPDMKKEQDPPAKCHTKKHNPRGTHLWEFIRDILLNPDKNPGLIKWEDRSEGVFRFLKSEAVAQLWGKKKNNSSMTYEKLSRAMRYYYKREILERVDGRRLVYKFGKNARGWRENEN
How it was run: as §1

[7] = biological target: SPIB (Homo sapiens, UniProt Q01892 1-262)
How it was run: as §1

[8] = biological target: T6, FEV (Homo sapiens, UniProt Q99581 1-238)
T6 sequence: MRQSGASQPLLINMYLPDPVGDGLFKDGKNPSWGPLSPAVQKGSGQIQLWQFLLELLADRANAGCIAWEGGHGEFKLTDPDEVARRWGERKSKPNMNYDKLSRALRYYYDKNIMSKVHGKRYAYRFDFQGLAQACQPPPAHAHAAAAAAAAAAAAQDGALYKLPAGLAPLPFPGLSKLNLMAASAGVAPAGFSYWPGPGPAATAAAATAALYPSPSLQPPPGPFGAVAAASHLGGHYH
How it was run: as §1

[9] = biological target: ETV5 (Homo sapiens, UniProt P41161 1-510)
How it was run: as §1

[10] = biological target: ELF4 (Homo sapiens, UniProt Q99607 1-663)
How it was run: as §1

[11] = biological target: ETV1 (Homo sapiens, UniProt P50549 1-477)
How it was run: as §1

[12] = biological target: T7, ERF (Homo sapiens, UniProt P50548 1-548)
T7 sequence: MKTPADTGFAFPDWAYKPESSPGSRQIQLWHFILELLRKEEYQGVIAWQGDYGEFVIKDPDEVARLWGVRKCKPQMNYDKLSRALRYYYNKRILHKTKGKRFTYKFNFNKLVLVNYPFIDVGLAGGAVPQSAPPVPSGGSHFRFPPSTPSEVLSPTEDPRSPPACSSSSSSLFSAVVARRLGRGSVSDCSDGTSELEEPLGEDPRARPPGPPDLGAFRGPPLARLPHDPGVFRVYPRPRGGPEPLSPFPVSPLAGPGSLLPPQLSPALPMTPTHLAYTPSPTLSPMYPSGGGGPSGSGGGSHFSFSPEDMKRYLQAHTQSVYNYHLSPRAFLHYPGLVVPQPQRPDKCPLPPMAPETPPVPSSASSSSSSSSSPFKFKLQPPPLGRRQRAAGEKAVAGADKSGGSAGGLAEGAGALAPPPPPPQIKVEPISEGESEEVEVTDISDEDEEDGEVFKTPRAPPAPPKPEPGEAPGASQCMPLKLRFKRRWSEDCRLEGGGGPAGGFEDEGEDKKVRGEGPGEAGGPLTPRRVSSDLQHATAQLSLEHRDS
How it was run: as §1

[13] = biological target: T8, ETV3L (Homo sapiens, UniProt Q6ZN32 1-361)
T8 sequence: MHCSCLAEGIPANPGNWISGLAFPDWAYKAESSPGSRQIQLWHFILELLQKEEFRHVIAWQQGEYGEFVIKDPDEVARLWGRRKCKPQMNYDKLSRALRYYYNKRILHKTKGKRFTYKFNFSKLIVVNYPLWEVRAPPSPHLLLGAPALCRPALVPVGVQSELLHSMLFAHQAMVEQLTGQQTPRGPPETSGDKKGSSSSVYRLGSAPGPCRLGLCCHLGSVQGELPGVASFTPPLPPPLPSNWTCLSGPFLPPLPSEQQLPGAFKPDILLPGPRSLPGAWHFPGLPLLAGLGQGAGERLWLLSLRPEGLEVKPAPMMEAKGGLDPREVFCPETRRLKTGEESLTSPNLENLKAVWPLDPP
How it was run: as §1

[14] = biological target: T9, ETS2 (Homo sapiens, UniProt P15036 1-469)
T9 sequence: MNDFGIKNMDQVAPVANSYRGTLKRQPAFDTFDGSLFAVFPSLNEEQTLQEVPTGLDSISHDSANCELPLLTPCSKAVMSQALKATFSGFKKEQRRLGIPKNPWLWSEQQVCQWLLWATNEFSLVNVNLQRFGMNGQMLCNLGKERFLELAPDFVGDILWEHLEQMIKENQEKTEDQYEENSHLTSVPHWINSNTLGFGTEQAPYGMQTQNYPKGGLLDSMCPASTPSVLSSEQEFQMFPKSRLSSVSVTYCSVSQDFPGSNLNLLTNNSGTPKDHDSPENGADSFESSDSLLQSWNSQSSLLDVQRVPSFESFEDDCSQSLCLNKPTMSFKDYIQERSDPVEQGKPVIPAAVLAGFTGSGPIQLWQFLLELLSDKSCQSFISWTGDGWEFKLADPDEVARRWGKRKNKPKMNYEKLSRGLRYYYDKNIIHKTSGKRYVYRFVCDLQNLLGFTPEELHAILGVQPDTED
How it was run: as §1

[15] = biological target: T10, ETV7 (Homo sapiens, UniProt Q9Y603 1-341)
T10 sequence: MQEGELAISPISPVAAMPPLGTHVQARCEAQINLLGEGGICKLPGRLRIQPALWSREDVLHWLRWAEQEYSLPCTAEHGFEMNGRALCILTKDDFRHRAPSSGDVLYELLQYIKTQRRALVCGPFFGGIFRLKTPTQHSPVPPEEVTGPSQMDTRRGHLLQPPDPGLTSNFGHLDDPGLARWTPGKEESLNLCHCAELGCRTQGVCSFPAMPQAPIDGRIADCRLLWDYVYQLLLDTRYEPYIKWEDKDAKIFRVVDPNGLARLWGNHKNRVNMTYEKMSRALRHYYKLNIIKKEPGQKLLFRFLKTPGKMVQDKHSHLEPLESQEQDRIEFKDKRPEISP
How it was run: as §1

[16] = biological target: T11, ETV3 (Homo sapiens, UniProt P41162-2 1-143)
T11 sequence: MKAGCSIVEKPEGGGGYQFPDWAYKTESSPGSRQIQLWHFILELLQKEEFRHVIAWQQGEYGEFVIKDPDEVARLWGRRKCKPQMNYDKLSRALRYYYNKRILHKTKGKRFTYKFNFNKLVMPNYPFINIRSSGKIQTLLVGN
How it was run: as §1

[17] = biological target: ETV6 (Homo sapiens, UniProt P41212 1-452)
How it was run: as §1

Chain of ELF1 (P32519 whole entry): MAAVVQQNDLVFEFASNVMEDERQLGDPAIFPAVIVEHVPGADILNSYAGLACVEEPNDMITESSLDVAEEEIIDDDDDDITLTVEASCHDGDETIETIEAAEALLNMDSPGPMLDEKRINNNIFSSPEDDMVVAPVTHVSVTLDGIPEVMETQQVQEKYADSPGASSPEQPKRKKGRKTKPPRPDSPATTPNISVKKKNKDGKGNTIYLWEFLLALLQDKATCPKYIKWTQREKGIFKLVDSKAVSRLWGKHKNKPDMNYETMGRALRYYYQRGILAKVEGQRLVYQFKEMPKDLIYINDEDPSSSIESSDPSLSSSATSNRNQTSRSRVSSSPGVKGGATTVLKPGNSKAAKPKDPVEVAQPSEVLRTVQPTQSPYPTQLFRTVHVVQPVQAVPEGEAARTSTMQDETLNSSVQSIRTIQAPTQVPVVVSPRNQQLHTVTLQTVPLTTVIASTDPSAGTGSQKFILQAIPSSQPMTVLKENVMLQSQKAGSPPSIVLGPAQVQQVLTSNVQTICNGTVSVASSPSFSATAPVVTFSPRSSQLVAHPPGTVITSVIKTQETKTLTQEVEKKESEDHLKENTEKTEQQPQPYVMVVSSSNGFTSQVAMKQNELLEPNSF
Chain of ETV5 (P41161 whole entry): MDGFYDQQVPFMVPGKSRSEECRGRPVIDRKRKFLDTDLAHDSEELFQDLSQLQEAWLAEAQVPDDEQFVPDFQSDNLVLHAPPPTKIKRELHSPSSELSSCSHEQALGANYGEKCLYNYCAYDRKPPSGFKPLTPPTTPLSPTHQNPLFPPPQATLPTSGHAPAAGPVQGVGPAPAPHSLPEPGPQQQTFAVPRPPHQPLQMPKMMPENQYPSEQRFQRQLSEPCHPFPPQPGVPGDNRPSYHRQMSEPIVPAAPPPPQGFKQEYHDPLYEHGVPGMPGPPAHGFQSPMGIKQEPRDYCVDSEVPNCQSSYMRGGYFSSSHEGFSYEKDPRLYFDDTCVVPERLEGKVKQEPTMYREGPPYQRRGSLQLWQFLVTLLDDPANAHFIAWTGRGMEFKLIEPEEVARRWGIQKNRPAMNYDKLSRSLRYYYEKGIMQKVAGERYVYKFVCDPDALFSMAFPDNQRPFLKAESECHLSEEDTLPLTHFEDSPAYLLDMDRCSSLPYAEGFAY
Chain of ELF4 (Q99607 whole entry): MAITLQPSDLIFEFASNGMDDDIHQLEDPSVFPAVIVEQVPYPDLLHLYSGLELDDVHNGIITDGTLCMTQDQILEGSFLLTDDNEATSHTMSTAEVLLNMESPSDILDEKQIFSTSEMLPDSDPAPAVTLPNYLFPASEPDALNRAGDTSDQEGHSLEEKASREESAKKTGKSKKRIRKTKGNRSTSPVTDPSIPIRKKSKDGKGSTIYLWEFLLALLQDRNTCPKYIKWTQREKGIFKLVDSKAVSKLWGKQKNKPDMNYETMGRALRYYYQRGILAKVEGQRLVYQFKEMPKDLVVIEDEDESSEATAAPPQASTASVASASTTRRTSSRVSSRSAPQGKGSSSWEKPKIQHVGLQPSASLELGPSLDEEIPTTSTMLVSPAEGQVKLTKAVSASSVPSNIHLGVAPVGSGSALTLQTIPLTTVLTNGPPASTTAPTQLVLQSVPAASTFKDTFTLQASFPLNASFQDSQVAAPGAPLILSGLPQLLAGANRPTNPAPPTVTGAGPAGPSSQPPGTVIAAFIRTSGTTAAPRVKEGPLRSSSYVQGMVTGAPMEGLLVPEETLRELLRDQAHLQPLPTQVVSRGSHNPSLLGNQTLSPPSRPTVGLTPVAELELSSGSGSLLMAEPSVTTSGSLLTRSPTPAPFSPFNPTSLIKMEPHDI
Chain of SPIB (Q01892 whole entry): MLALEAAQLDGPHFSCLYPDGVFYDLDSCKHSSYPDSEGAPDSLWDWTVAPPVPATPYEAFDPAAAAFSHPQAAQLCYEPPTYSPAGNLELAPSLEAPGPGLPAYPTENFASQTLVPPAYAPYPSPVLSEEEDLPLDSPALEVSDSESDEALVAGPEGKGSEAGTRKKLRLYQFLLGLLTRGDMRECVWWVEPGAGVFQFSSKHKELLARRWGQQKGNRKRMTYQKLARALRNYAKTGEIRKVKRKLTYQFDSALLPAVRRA
Chain of ETV6 (P41212 whole entry): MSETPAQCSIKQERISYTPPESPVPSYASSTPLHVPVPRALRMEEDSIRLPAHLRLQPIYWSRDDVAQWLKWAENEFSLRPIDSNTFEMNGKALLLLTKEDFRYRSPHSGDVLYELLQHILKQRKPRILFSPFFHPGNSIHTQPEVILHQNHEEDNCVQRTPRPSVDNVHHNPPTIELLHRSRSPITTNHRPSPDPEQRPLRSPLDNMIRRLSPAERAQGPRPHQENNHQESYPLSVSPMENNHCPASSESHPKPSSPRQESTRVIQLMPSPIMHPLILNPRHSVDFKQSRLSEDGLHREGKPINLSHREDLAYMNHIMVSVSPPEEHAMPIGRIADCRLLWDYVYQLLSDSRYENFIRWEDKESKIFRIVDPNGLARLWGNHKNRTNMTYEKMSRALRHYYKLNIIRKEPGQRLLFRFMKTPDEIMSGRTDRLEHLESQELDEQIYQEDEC
Chain of ETV1 (P50549 whole entry): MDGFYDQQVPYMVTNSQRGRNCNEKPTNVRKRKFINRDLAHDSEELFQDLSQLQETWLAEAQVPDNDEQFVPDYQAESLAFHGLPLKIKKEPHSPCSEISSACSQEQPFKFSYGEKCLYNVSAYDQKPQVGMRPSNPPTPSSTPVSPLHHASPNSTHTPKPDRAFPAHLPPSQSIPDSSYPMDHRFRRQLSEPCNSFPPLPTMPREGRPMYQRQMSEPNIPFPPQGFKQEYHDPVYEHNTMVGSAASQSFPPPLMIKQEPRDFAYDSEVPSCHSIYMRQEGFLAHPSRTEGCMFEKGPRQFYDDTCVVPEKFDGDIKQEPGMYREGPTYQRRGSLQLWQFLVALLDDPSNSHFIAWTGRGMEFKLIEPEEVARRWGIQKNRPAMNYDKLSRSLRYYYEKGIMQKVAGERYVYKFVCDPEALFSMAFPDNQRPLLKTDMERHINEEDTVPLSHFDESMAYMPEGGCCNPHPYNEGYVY

## GCAACC
[1]
  binding signal: 1.06 fold enrichment (6-mer frequency, TF over GST control)
[2]
  binding signal: 1.07 fold enrichment (6-mer frequency, TF over GST control)
[3]
  binding signal: 1.06 fold enrichment (6-mer frequency, TF over GST control)
[4]
  binding signal: 1.04 fold enrichment (6-mer frequency, TF over GST control)
[5]
  binding signal: 1.13 fold enrichment (6-mer frequency, TF over GST control)
[6]
  binding signal: 1.11 fold enrichment (6-mer frequency, TF over GST control)
[7]
  binding signal: 1.04 fold enrichment (6-mer frequency, TF over GST control)
[8]
  binding signal: 1.17 fold enrichment (6-mer frequency, TF over GST control)
[9]
  binding signal: 1.04 fold enrichment (6-mer frequency, TF over GST control)
[10]
  binding signal: 1.03 fold enrichment (6-mer frequency, TF over GST control)
[11]
  binding signal: 1.02 fold enrichment (6-mer frequency, TF over GST control)
[12]
  binding signal: 1.1 fold enrichment (6-mer frequency, TF over GST control)
[13]
  binding signal: 1.03 fold enrichment (6-mer frequency, TF over GST control)
[14]
  binding signal: 1.03 fold enrichment (6-mer frequency, TF over GST control)
[15]
  binding signal: 1.01 fold enrichment (6-mer frequency, TF over GST control)
[16]
  binding signal: 1.02 fold enrichment (6-mer frequency, TF over GST control)
[17]
  binding signal: 1.02 fold enrichment (6-mer frequency, TF over GST control)
